# An excerpt weighted towards active compounds, which were near 6.6% of everything screened.
# BoNT-A LC inh2: blocks Botulinum neurotoxin A light chain protease | multiplex microsphere protease substrate cleavage, flow cytometry | inhibition, % at 10 µM | actives 0.17% (n = 360,000) | AID 588499; also: plate controls were buffer without enzyme for full effect and enzyme alone for no effect
# FBA Mtb inh: inhibitors of M. tuberculosis fructose-bisphosphate aldolase; P9WQA3; purified M. tuberculosis FBA, fluorescence read-out; actives 2.3% (n = 360,000); inhibition, % at 1 µM; AID 588726; in the data active = inhibition above about 27%;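 also: 0% = vehicle and 100% = reference inhibitor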
# BoNT-F LC inh: inhibitors of Botulinum neurotoxin F light chain protease; inhibition, % at 10 µM; actives 0.22% (n = 360,000); AID 588497; Multiplex microsphere protease cleavage assay, flow cytometry; in the data active = inhibition above about 35%, passing the limit was not always enough; inconclusive = no clear call, values can overlap the other calls; also: plate controls were buffer without enzyme for full effect and enzyme alone for no effect
# Bead autofluor: flagged as autofluorescent in microsphere protease counterscreen | compound autofluorescence counterscreen, microsphere flow cytometry; stronger effect = higher value | fluorescence intensity (test concentration not listed) | actives 3.1% (n = 360,000) | AID 624483; in the data active = fluorescence intensity above about 16000; inconclusive = no clear call, values can overlap the other calls
# GDH-TPI inh: GDH-TPI coupled enzyme inhibition counter-screen; GDH-TPI coupled enzyme counterscreen, NADH absorbance; actives 1.2% (n = 360,000); inhibition, % at 4.8 µM; AID 588335; in the data active = inhibition above about 30%;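 also: 0% = DMSO wells and 100% = wells lacking the enzyme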
# Anthrax LF inh2: blocks Bacillus anthracis lethal factor protease. multiplex microsphere protease cleavage assay, LF. inhibition, % at 10 µM. actives 0.12% (n = 360,000). AID 588501; also: plate controls were buffer without enzyme for full effect and enzyme alone for no effect
# Target sequence (P15917 whole entry, looked up): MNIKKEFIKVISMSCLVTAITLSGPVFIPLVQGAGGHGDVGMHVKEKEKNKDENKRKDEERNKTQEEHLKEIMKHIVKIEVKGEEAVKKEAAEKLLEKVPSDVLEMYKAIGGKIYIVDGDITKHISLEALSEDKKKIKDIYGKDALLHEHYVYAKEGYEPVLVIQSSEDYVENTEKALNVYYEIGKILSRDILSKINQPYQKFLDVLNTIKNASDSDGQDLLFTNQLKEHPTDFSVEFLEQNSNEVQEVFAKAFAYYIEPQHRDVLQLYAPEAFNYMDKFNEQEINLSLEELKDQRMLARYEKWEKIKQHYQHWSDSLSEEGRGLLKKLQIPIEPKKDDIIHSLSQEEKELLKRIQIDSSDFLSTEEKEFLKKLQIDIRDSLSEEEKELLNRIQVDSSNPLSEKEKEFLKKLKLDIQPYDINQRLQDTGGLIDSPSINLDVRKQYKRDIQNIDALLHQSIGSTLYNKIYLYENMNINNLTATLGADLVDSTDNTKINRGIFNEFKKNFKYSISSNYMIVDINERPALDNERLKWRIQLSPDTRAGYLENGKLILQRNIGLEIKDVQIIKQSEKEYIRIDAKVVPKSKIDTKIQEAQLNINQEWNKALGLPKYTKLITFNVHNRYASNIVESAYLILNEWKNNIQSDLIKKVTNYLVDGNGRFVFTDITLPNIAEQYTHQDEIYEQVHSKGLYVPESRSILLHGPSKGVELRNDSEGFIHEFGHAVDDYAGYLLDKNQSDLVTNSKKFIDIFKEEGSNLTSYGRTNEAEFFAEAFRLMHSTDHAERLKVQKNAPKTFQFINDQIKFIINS
# * hit, by the source's call; ? = inconclusive; . = not tested or not shown; + = active, no number. Rule as the data show it, unless noted: active = inhibition above about 30%; inconclusive = no clear call, values can overlap the other calls; inactive = below that.
SMILES,BoNT-A LC inh2,FBA Mtb inh,BoNT-F LC inh,Bead autofluor,GDH-TPI inh,Anthrax LF inh2
COc1ccc(C(=O)N2CCN(CC(=O)N3CCOCC3)CC2)cc1,0,-2,-2,5992,6,5
Cc1ccc(S(=O)(=O)Nc2ccc3nc(C)sc3c2)cc1,1,-1,2,2802,-3,-6
Cn1c(=O)c2nncnc2n(C)c1=O,0,-2,-2,2658,-2,-1
O=C(Nc1scc(-c2ccccc2)c1C(=O)O)c1ccccc1F,3,2,?,4068,29,20
CCOC(=O)c1cc2c(n(-c3ccccc3)c1=O)CC(C)(C)CC2=O,-5,11,-7,25220*,12,-1
Cn1c(SCCOc2cccc(Cl)c2)nnc1-c1ccncc1,0,1,-17,3230,4,0
CCOC(=O)c1[nH]c(C)c(C(=O)N(C)Cc2ccccc2)c1C,3,0,1,18491*,8,2
CN(CC1CCCN(CCc2ccc(F)cc2)C1)C(=O)CCC(N)=O (stereo unspecified),2,0,27,3426,-1,12
Cc1cc2ccccc2n1CCNC(=O)c1cccs1,79*,3,-136,1143,10,-97
Cc1cc(SCC(=O)N(C)CC(=O)Nc2ccc(F)cc2)nc2ccccc12,0,3,-20,2319,10,2
CC(C)(C)C1CCc2onc(C(=O)NC3CCCC3)c2C1 (stereo unspecified),-3,-2,-6,21049*,-4,-2
CC(C)Oc1ccc(OCCNC2CCCC2)cc1,2,-1,1,20103*,-7,0
CCOC(=O)C1=C(c2ccccc2)NC(=O)NC1c1ccc(OC)c(OC)c1 (stereo unspecified),0,2,4,4201,0,-6
COc1nc2ccccc2nc1CCC(=O)O,0,7,2,4566,2,15
CCC12CC3CC(C1)CC(C(=O)NNC(N)=O)(C3)C2,0,1,4,5799,12,-7
COc1cccc(/C=C2\N=C(C3CCCCC3)OC2=O)c1OC,0,-1,-2,4068,-9,-4
O=C(CSc1nnc(Cc2ccccc2)o1)NCc1ccco1,1,0,1,21761*,2,-9
Cc1ccccc1N1C(=O)c2cccc3cccc(c23)C1=O,?,2,?,3629,35*,1
CC(C)C1C(c2ccccc2)N(C)C(c2ccccc2)CC1(O)c1ccccc1 (stereo unspecified),2,1,1,21931*,5,0
CCOP(=O)(OCC)c1nc(-c2ccccc2Cl)oc1N1CCOCC1,-1,5,-2,2281,-6,0
CCCCCc1ccc(CC(=O)N2CCOCC2)cc1,-1,-2,6,4435,2,-2
COc1ccc(-c2cc(-c3ccccc3)nc(Cl)n2)cc1OC,.,12,.,.,33*,.
Cc1cccc(-c2cccc3nccn23)c1,0,+,-2,3635,8,-5
CC1CCC(C(C)C)C(=O)/C1=C/c1ccc(N)cc1 (stereo unspecified),0,0,-1,4101,36*,-6
O=C(O)C1CC(=O)N(c2ccc(F)cc2)C1 (stereo unspecified),2,2,12,8188,-7,2
SMILES,BoNT-A LC inh2,FBA Mtb inh,BoNT-F LC inh,Bead autofluor,GDH-TPI inh,Anthrax LF inh2
Clc1cccc(Cc2c(C3CCCCC3)nc3ccc(Cl)cn23)c1,0,-3,-8,5905,.,-4
Cc1nn(CC(=O)O)c(C)c1C,2,2,3,21501*,-2,-3
O=C(COC(=O)CC1CCCC1)Nc1ccccc1[N+](=O)[O-],0,4,4,3939,16,3
CCn1c(=O)c(C(=O)CN2CCCc3ccccc32)c(N)n(Cc2ccccc2)c1=O,?,-2,2,32189*,8,12
COc1ccccc1CN1C(=O)CN(C2CCCC2)C(=O)C1c1ccc(F)cc1 (stereo unspecified),?,-4,-1,16593*,2,-9
Cc1ccc2[nH]c3c(=O)n(CC(=O)N4CCN(C)CC4)ncc3c2c1,-1,19,7,5908,-2,2
CCC(=O)Nc1cc2nn(-c3ccc(C)cc3)nc2cc1C,0,6,2,4582,13,2
CC(=NCCCN1CCCCC1)c1c(O)n(Cc2ccccc2)c(=O)[nH]c1=O,3,-3,13,3960,7,4
CCc1nc2c(OCCn3cccc3)cccn2c1N(C)C(=O)c1ccco1,0,1,0,3954,0,-4
Nc1ccccc1-c1n[nH]c(=S)s1,1,61*,8,4353,11,0
CN1CC=C2C(C#N)=C(N)C(C#N)(C#N)C(CCc3ccccc3)C2C1 (stereo unspecified),2,39*,-4,4085,0,0
Cc1ccc(C(=O)N/C(=C\c2cccs2)C(=O)N2CCOCC2)cc1C,0,-2,-5,5614,8,-9
Nc1ccc(C(=O)c2ccc3c(c2)OCCO3)cc1N,0,-5,-6,21110*,23,0
CCOC(=O)Cc1cc(=O)n2[nH]cc(-c3ccc(Cl)cc3)c2n1,0,21,-3,4502,6,-6
CCOC(=O)C1CCN(CC(O)COc2ccc(C(=O)CC)cc2)CC1 (stereo unspecified),0,-1,-1,22284*,-10,-3
Cc1c(NC(=O)CN2C(=O)NC3(CCCCC3)C2=O)c(=O)n(-c2ccccc2)n1C,0,5,-8,3843,-5,-5
CCO[C@@H]1OC(C(=O)Nc2ccccc2)=C[C@H](c2csc3ccccc23)[C@H]1CCCO,0,3,11,4158,11,6
CSCCC(NC(=O)c1ccco1)C(=O)N1CC=C(c2ccccc2)CC1 (stereo unspecified),-2,0,-1,6117,6,-1
Cc1cc(OCC(=O)NC2CC(C)(C)NC(C)(C)C2)c2c(C)c(C)c(=O)oc2c1,12,131*,16,3302,24,8
CCc1ccc(NC(=O)c2noc3c2CCCCC3)cc1,1,1,-4,10839,29,-2
CCOC(=O)/C(C#N)=C/c1cc2ccccc2nc1N1CCCCC1,31*,2,10,2550,8,12
CCc1ccc(NC(=O)CN2CCN(c3ccc(OC)cc3)CC2)cc1,-1,2,-5,3760,-9,-15
COc1cccc(-c2cc(C(=O)Nc3ccn(Cc4ccc(C)cc4)n3)no2)c1,-1,-1,-4,4001,-4,-6
COc1ccc(OCCn2c(C)c(/C=N/n3cnnc3)c3ccccc32)cc1,-1,4,-8,2174,12,-5
CN(CC(=O)Nn1cnnc1)S(=O)(=O)c1ccc(Br)cc1,?,0,10,18838*,-9,-10

# Compound activity (PubChem)
